# Results from the supplement of paper PMC6555819.
# System: VDR homodimer (NR concentration 270 nM)
# Experiment: PBM binding z-score (relative to random genomic background probes); higher = stronger binding; sequences stand for … in GC…GCGATTGACAGCGTAGAATGAAGG
# Procedure, shortened: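 Ligand-free nuclear receptor dimers were bound for 1 h to custom Agilent 4×180K protein-binding microarrays. Detection used antibodies against each partner (one per run). Binding z-scores rest on regression-normalized fluorescence, with random background probes as the reference.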
row,Sequence,PBM binding z-score
1,GCGACTGGTGCAAAGCAGGTTACCATAAGGTTGG,-0.448
2,TAGCCTAGGTCGGATCGGGCCAGTATACGCTATA,-0.985
3,GCTTGTAGATCAAGATTAAGAAAGACTAAGCTAA,-0.356
4,CAAACTAGGTCAGAGAGGTCAAAGTCCGTGCGTA,6.12
5,TAGCCTGGGTCATGCGGGCCAGTATAGTGTCGGC,0.606
6,CAACCAAGGTGAACAAGGTCGTTGATTACTATTC,2.59
7,TATACAGGGTCAAAGGCCACAGTACGAATGTCGA,3.15
8,AGTCAAAGTTCAATAGGTAACGTAAGATTCAGCT,3.4
9,CAAACAGGGTCAGCTAGGCCAGAGTAGGGACGGC,1.44
10,TGTCAAAGTTCAAAGGTAACGTAAGTATCCACAC,4.04
11,TAGTCTAGGTCAGATCGGGCCAGTATACGCTATA,-0.0113
12,TCTCGGAGGACACGAAAGGTAAGAGCTCGACATC,-0.863
13,AGTCAAAGTTCATCTAGGTAAGGTAAGATATGCT,4.84
14,CGTCCAAGGTCAAAGGGCAGTGAAGAGATGACGG,2.28
15,TAGCCTAGGTCTTTGGGCCAGTATAGTACGCATC,-0.826
16,TTACCAGGGTGAAAGGTCGTTGATGCACGCCTTG,1.87
17,CGTCCAAGGTCAGAGAGGTCAATGAATGCCGAGT,6.88
18,TCATATAGGTAATACAGGTGAAAATCGGCATCTA,0.435
